Source: PubChem (National Center for Advancing Translational Sciences (NCATS))
Shown are actives, neighbours in structure and some others; about 7.3% of the full set was active somewhere.
HCV inhibitor: blocks hepatitis C virus; Potency, µM (top dose mostly 41.8 µM), hits mostly inhibitors; 340,000 tested, 3.4% active; Huh7.5.1 HCVcc-Cre infection, luciferase reporter, 44 h
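Cells (1,000/well) were plated 4 h before compound, then infected with HCVcc-Cre virus (~0.5 moi). After 44 h further culture, infection was read as luciferase luminescence following a 15 min substrate incubation at room temperature.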
HCMV antiviral: inhibitors of human cytomegalovirus; HFF cells, HCMV-luciferase reporter, 72 h; hits give low values; 410,000 tested, 4.5% active; activity change, negative = inhibition, % at 57.5 µM; in the data active = activity change below about -60%; inconclusive = no clear call, values can overlap the other calls; inactive = above about -39%
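Luciferase read-out from HCMV-luciferase-infected HFFs (MOI 1 PFU/cell) 72 h post infection at 37C; compounds added after 16 h cell attachment; activity normalized between buffer-only basal and Salinomycin (10uM) inhibitor controls.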
FMDV antiviral: blocks foot and mouth disease virus; AID 1159524; Potency, µM (doses to about 57.9 µM), usual class: inhibitors; 410,000 tested, 1.2% active; FMDV antiviral cell-based qHTS; calls by dose curve; tested in HEK293T cells; also: read-out not given here; nearly all actives have a fitted effect of over 45% in size
AmpC detergent: inhibitors of E. coli AmpC beta-lactamase with detergent; P00811; AmpC hydrolysis of nitrocefin, absorbance 480 nm, 0.01% Triton; Potency, µM (top dose mostly 114 µM), hits mostly inhibitors; 370,000 tested, 0.041% active; also: nearly all actives have a fitted effect of over 25% in size
Target sequence (P00811 whole entry, looked up): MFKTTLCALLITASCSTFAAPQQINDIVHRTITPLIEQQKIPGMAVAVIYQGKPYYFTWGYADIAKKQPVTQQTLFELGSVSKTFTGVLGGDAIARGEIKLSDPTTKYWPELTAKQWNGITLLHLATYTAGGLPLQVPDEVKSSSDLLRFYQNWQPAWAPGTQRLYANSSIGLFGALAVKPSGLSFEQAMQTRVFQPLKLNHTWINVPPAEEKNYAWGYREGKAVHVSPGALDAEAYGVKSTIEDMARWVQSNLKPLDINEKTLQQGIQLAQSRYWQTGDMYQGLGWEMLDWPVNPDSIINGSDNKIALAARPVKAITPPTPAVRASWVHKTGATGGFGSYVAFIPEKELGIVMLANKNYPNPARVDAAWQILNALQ
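20 mM phosphate pH 7.0 + 0.01% (detergent screen) or 0.0001% Triton X-100; 5.3 nM AmpC reagent; cpd preinc 15 min RT; nitrocefin (800 uM stock) to start; A480 q20 s × 4 min; Activity was normalised to no-enzyme and no-compound control wells.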
AmpC no deterg: inhibitors of E. coli AmpC beta-lactamase without detergent; Potency, µM (top dose mostly 57.1 µM), actives largely listed as inhibitors; AID 485341; 330,000 tested, 0.52% active; AmpC nitrocefin hydrolysis, absorbance 480 nm, 0.0001% Triton; P00811; also: nearly all actives have a fitted effect of over 20% in size
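20 mM phosphate pH 7.0 + 0.01% (detergent screen) or 0.0001% Triton X-100; 5.3 nM AmpC reagent; cpd preinc 15 min RT; nitrocefin (800 uM stock) to start; A480 q20 s × 4 min; Activity was normalised to no-enzyme and no-compound control wells.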
Numbers stand for hits; n = inactive; u = inconclusive; x = no result given; ! = not active in a repeat; [ ] = dose if it differs, or a comment. Unless noted, calls follow the shape of the dose curve; as a rule, active = well fitted curve in the direction sought with a large enough effect; inconclusive = small, poorly fitted or top-dose-only effect, or another doubt; inactive = no such curve, though single readings can be large; an effect the other way counts as inactive or inconclusive.

SMILES | HCV inhibitor | HCMV antiviral | FMDV antiviral | AmpC detergent | AmpC no deterg
O=C(CCl)c1cc2c3c(c1)CC(=O)N3CCC2 | n | n | 22µM | n | n
COc1ccc(NS(=O)(=O)c2ccc(N/N=C(\C)c3ccncc3)c([N+](=O)[O-])c2)cc1 | 4.5µM | -67 | n | u | n
CCc1ccc(C(=O)CSc2nc(-c3ccccc3)nc3c2CCCC3)cc1 | x | n | n | n | x
CN1C(=O)/C(=C/c2ccc3c(c2)OCO3)N=C1c1ccccc1 | n | -100.8 | n | n | n
CC(C)n1ncc2c(C(=O)Nc3ccc(S(N)(=O)=O)cc3)cc(C3CC3)nc21 | n | n | u | n | n
CCc1ccc2oc(C(=O)N3CCN(c4ccc(OC)cc4)CC3)cc(=O)c2c1 | u | -63 | u | n | n
Cc1ccc(N2CC(NC(=O)c3cccs3)CC2=O)cc1 (stereo unspecified) | x | n | n | n | x
COc1ccc(/C=N/NC(=O)c2[nH]c3ccc(C)cc3c2-c2ccccc2)c(C(=O)O)c1OC | n | n | n | n | n
COC(=O)c1cn(NC(=O)c2cc([N+](=O)[O-])ccc2F)c(=O)c2ccccc12 | u | -97 | 32µM | n | n
CCOC(=O)c1c(C)n(-c2ccc(C)cc2)c2ccc(OCC(O)CNCCCO)cc12 (stereo unspecified) | u | -75 | n | u | n
COc1cccc(CNS(=O)(=O)c2ccccc2Br)c1 | x | n | x | x | x
CC(C)(C)c1ccc(-n2ncc3c2CCCC3NC(=O)C2=NNC(=O)CC2)cc1 (stereo unspecified) | u | -81 | u | u | n
COc1cc2c(cc1NC(=O)c1ccncc1)oc1ccccc12 | u | x | n | u | n
COc1cc2c(cc1NC(=O)c1cccnc1)oc1ccccc12 | 3.2µM | n | n | n | n
COc1ccccc1CCC(=O)Nc1ccc(S(=O)(=O)Nc2nccs2)cc1 | n | n | n | n | n
CSc1ncccc1C(=O)N1CCOc2ccc(C(C)(O)CCn3cccn3)cc2C1 (stereo unspecified) | x | x | n | x | x
CCN(CC)S(=O)(=O)c1ccc(N/N=C/c2cc(OC)c(OC)cc2OC)nc1 | n | n | n | n | n
O=c1cc(CSc2ccccc2)nc(-c2ccccc2)[nH]1 | n | -105 | n | n | n
CC1CN(S(=O)(=O)c2csc(C(=O)Nc3ccccc3)c2)CC(C)O1 (stereo unspecified) | x | -60 | n | n | n
COc1ccc(NC(=O)Nc2ccc3c(c2)C(=O)N([C@@H](C)CO)C[C@@H](C)[C@@H](CN(C)CC2CCCCC2)O3)cc1 | u | n | n | x | n
CCC(=O)Oc1c(Sc2ccc(Cl)cc2)c(C)nn1-c1ccccc1 | x | -94 | n | n | x
CCOc1cc(/C=C2\SC(=O)N(c3ccc(O)cc3)C2=O)ccc1O | n | u | n | n | 10µM
CSc1ccc(CN(C)CC(=O)NCCc2ccccc2)cc1 | u | n | n | n | n
Cc1cc(C)c(NC(=S)NC(=O)c2ccc(-c3ccccc3)cc2)c(C)c1 | n | -84 | u | n | n
O=C(Nc1ccc(F)cc1F)c1csc(-c2ccccc2)n1 | u | n | n | n | n
SMILES | HCV inhibitor | HCMV antiviral | FMDV antiviral | AmpC detergent | AmpC no deterg
NS(=O)(=O)c1ccc(-c2ccc(C=C3C(=O)c4ccccc4C3=O)o2)cc1 | n | u | n | u | n
CCCNC(=O)c1nnsc1S(=O)c1ccc(Cl)cc1 (stereo unspecified) | u | -101 | 35µM | n | n
COC(=O)Cn1cnc2c(cnn2-c2ccc(OC)cc2)c1=O | n | n | n | n | n
COc1ccc(NC(=O)CCS(=O)(=O)c2ccc(Cl)cc2)cc1 | u | n | n | n | n
CCN(C[C@H]1N[C@@](CC)(C(=O)OC)[C@H]2C(=O)N(C)C(=O)[C@@H]12)C(=O)NC(C)C | n | n | n | x | n
COc1ccc(C)cc1S(=O)(=O)N1CCCC(C(=O)N2CCN(c3ccccc3)CC2)C1 (stereo unspecified) | u | -69 | u | n | n
COc1cc(C)c(Br)cc1S(=O)(=O)NCc1cccs1 | n | u | n | n | n
C[C@H]1CN([C@@H](C)CO)S(=O)(=O)c2ccc(C#Cc3cccnc3)cc2O[C@@H]1CN(C)C(=O)Nc1ccc2c(c1)OCO2 | x | n | n | x | x
C=CCN=C1S/C(=C/c2ccc([N+](=O)[O-])cc2)C(=O)N1CC=C | n | n | n | n | n
COc1ccc2c(c1)C(=NO)c1cc(OC)ccc1-2 | 8.9µM | u | n | n | n
Cc1ccc(/C=C2\SC(=S)N(CCCC(=O)Nc3ccc(O)cc3)C2=O)cc1 | n | -94.8 | n | n | n
COc1ccc2[nH]c(=O)c(CN(Cc3ccco3)C(c3nnnn3Cc3ccccc3)C(C)C)cc2c1 (stereo unspecified) | u | -98 | u | n | n
Cc1cc(C)c(C)c(S(=O)(=O)N2CCN(c3ccccn3)CC2)c1C | u | n | n | u | n
COc1cc2ncnc(NCc3cccc(Cl)c3)c2cc1OC | u | u | n | n | n
CCOc1ccccc1C(=O)Nc1cc(C(=O)NCC(C)C)ccc1Cl | x | x | x | n | n
CCn1c(=NC(=O)c2ccc(N3C(=O)CCC3=O)cc2)sc2c(OC)ccc(OC)c21 | 14µM | n | u | n | n
CC(=O)Nc1ccc(NC(=O)c2cc(C3CC3)nc3c2cnn3C(C)C)cc1 | 10µM | n | n | n | n
COc1ccc(CN(CC(O)COCc2ccccc2)S(=O)(=O)c2ccccc2Br)cc1OC (stereo unspecified) | 11µM | n | n | x | n
Cc1ccc(NC(=O)c2ccc(-c3cc(Cl)ccc3Cl)o2)c(C)c1 | x | n | n | x | x
CCOC(=O)Cc1c(C)nc2cc(-c3ccc(C(C)(C)C)cc3)[nH]n2c1=O | 13µM | n | n | n | n
CS(=O)(=O)Nc1ccc(C(=O)Nc2ccccc2C(=O)N2CCCC2)cc1 | n | n | n | n | n
Cc1ccc2nc(-c3ccc(NC(=O)CSc4ccccc4)cc3)[nH]c2c1 | 11µM | u | x | n | n
Cc1nnc(SCC(=O)Nc2cccc(S(=O)(=O)N3CCCCC3)c2)s1 | n | n | n | n | n
Cc1nn2c(=O)cc(COC(=O)c3ccc(NC(=O)c4cccs4)cc3)nc2s1 | x | -99.6 | 14.1µM | n | x
Cc1ccc(-n2c(O)c(C=Nc3ccc(S(N)(=O)=O)cc3)c(=O)[nH]c2=O)cc1 | n | -104 | n | n | n
SMILES | HCV inhibitor | HCMV antiviral | FMDV antiviral | AmpC detergent | AmpC no deterg
CCOC(=O)c1sc2nc(C)nc(NCc3ccc(Cl)cc3)c2c1C | u | -68 | u | n | n
COc1cc(C2N(c3ccccc3)CCN2c2ccccc2)ccc1OC(C)=O | n | -62.8 | n | n | n
COc1cc(/C=C2/C(=O)CNC2=O)ccc1O | n | n | n | n | n
CCOc1ccc(OCC)c(NC(=O)Nc2ccc3c(c2)N(C)C(=O)CS3)c1 | u | n | u | u | 1.1µM
CCOC(=O)/C(C#N)=C(/C)c1ccc(OC)cc1 | 32µM | n | n | u | n
CCc1cccc2c(C(=O)COC(=O)c3ccc(O)cc3)c[nH]c12 | u | n | n | n | 28.2µM
CCc1ccccc1-n1nnc(-c2nsc(NC(=O)c3ccc(C)c(C)c3)n2)c1C | x | -92.3 | 11.2µM | n | x
